High-throughput results (PubChem BioAssay)
Compounds with a hit are over-represented: about 19% of the library has one in this group of screens.
DT40 TDP1 no CPT: qHTS for Inhibitors of human tyrosyl-DNA phosphodiesterase 1 (TDP1): qHTS in cells in absence of CPT; DT40 Tdp1-/- hTDP1 cells, no CPT, ATP luminescence, 48 h; Potency, µM (highest dose often 46.2 µM), for the others: at the highest dose activity change, negative = growth inhibition, hits mostly inhibitors; actives 15% (n = 420,000); further: potency means the concentration at half of the fitted maximal effect; nearly all actives have a fitted effect of over 55% in size
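Chicken DT40 Tdp1-/- cells stably complemented with human TDP1 were seeded at 400 cells/well with DMSO in place of 20 nM camptothecin. After compound pinning, cells grew at least 48 hr at 37 °C; viability read by CellTiter-Glo luminescence.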
TDP1 cell CPT: DT40-hTDP1 cell growth loss with CPT; Potency, µM (doses to about 46.2 µM), for inactives: at the highest dose activity change, negative = growth inhibition, actives largely listed as inhibitors; actives 12% (n = 420,000); chicken DT40 Tdp1-/-;hTDP1 cells + 20 nM CPT, ATP luminescence, 48 h; further: potency means the concentration at half of the fitted maximal effect; nearly all actives have a fitted effect of over 55% in size
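Chicken DT40 Tdp1-/- cells stably complemented with human TDP1 were seeded at 400 cells/well in medium containing 20 nM camptothecin, exposed to pin-transferred compounds, and grown at 37 °C for at least 48 hr. Viability was read as ATP luminescence.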
HT1080NT lethal: kills 2HG-producing HT-1080-NT fibrosarcoma cells; HT-1080-NT fibrosarcoma viability, CellTiter-Glo ATP luminescence, 48 h; Potency, µM (series often up to 46.1 µM), for the others: at the top dose activity, negative = less viability, usual class: cytotoxic; actives 1.6% (n = 360,000);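 further: NT is the 2HG producing partner of a matched IDH1 knockdown line; potency means the concentration at half of the fitted maximal effect; 0% = DMSO-treated cells and -100% = media-only wells without cells; nearly all actives have a fitted effect of over 55% in size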
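Viability of the 2HG-overproducing fibrosarcoma line after 48 hours of compound exposure at 37 degrees C was determined by luminescence with CellTiter-Glo, and concentration-effect curves were then fitted and categorized.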
HT1080 IDH1KD tx: toxicity to HT-1080 IDH1 knockdown cells (counter line); HT-1080 IDH1 knockdown viability, ATP luminescence, 48 h; Potency, µM (top dose mostly 46.1 µM), without a hit: at the highest dose activity, negative = toxicity, most hits filed as cytotoxic; actives 2% (n = 360,000);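 further: potency means the concentration at half of the fitted maximal effect; 0% = DMSO wells and -100% = cell-free medium wells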
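IDH1KD HT-1080 cells, 750/well, RPMI + 5% FBS; compound pinned after 2 h settling; 48 h, 37 °C; CellTiter-Glo luminescence; % activity normalised to DMSO and no-cell wells; curves fitted, classed by r2 and efficacy.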
IL1B secr inh: inhibitors of inflammasome signaling (IL-1 beta secretion); activity change, % at 57.5 µM; THP-1 LPS/ATP IL-1B secretion, AlphaLISA, 16 h; stronger effect = lower value; actives 4.7% (n = 360,000); in the data active means activity change below about -50%; inconclusive means mostly about -30% to -49%
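THP-1 cells pretreated 1 hr with compounds (up to 57.5 uM final), then stimulated with LPS (250 ng/mL final) plus ATP (1.25 mM final); secreted IL-1B measured by AlphaLISA after 16 hr, decreased signal indicating inhibition.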
ELG1 repair inh: ELG1-dependent DNA repair inhibition; HEK293T ELG1-luciferase reporter, luminescence, 16 h; DNA damage induced by 5-fluorouridine; Potency, µM (doses to about 46.1 µM), inactives show top-dose activity change, negative = inhibition, most hits filed as inhibitors; actives 2.3% (n = 330,000); further: potency means the concentration at half of the fitted maximal effect; nearly all actives have a fitted effect of over 55% in size
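Step one: seed 2,000 cells per well. Step two: pin-transfer compound or DMSO alongside 5-fluorouridine. Step three: incubate 16 hr, 37 °C, 5% CO2. Step four: add ONE-Glo, wait 30 min, read luminescence.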
An asterisk follows results filed as active; ! = repeats disagree. Unless noted, the call rests on the fitted dose curve; in most records, active means well fitted curve in the direction sought with a large enough effect; inconclusive means small, poorly fitted or top-dose-only effect, or another doubt; inactive means no such curve, though single readings can be large; an effect the other way counts as inactive or inconclusive. Unless noted, on the % scale 0 is the no-effect control and ±100 the full control effect.

Screening COC(=O)[C@@]12C[C@@H](CC(=O)NCCC(C)C)C(=O)N(Cc3ccco3)C1=CCC(C)(C)C2 returned DT40 TDP1 no CPT inconclusive, TDP1 cell CPT inconclusive, HT1080NT lethal 3%, HT1080 IDH1KD tx -2% and IL1B secr inh -18.
`C(/CCc1ccccc1)=N\Nc1nc2ccccc2[nH]1` gave DT40 TDP1 no CPT 18µM*, TDP1 cell CPT inconclusive, HT1080NT lethal inconclusive, HT1080 IDH1KD tx inconclusive, IL1B secr inh 20 and ELG1 repair inh 1%.
`CC(=O)c1sc(NC(=O)CS(=O)(=O)c2ccc(F)cc2)nc1C` gave DT40 TDP1 no CPT -5%, TDP1 cell CPT 13%, HT1080NT lethal 9%, HT1080 IDH1KD tx 1%, IL1B secr inh 22 and ELG1 repair inh inconclusive.
For CN(C)CCCN(C(=O)c1ccc(S(=O)(=O)N2CCOCC2)cc1)c1nc2cc3c(cc2s1)OCO3 the results were DT40 TDP1 no CPT 0%, TDP1 cell CPT 4%, HT1080NT lethal -20%, HT1080 IDH1KD tx 2%, IL1B secr inh -11 and ELG1 repair inh 6%.
CC(/C=N/n1c(-c2ccc(Cl)cc2)n[nH]c1=S)=C\c1ccco1 was read as DT40 TDP1 no CPT inconclusive, TDP1 cell CPT inconclusive, HT1080NT lethal -1%, HT1080 IDH1KD tx 13%, IL1B secr inh 3 and ELG1 repair inh 0%.
`Cc1cc(C)cc(NC(=O)OCCN2CCN(Cc3ccccc3)CCC2=O)c1` gave DT40 TDP1 no CPT 23µM*, TDP1 cell CPT -23%, HT1080NT lethal -1%, HT1080 IDH1KD tx 0%, IL1B secr inh -1 and ELG1 repair inh inconclusive.
`O=S(=O)(NCCCCCNS(=O)(=O)c1ccc(F)cc1)c1ccc(F)cc1` gave DT40 TDP1 no CPT 13µM*, TDP1 cell CPT 11µM*, HT1080NT lethal -22%, HT1080 IDH1KD tx -18%, IL1B secr inh 10 and ELG1 repair inh inconclusive.
COC(=O)c1cc2sc(C)cc2n1CC(=O)Nc1cccc(SC)c1 was read as DT40 TDP1 no CPT -26% and TDP1 cell CPT 1%.
For COc1cccc(NC(=O)CSc2ccc(-c3sc(C)nc3C)nn2)c1 the results were DT40 TDP1 no CPT 15µM*, TDP1 cell CPT 15µM*, HT1080NT lethal -11%, HT1080 IDH1KD tx -15%, IL1B secr inh -20 and ELG1 repair inh 21µM*.
Screening CCCC(=O)Nc1nnc(SCc2cc(=O)c3ccc(C)cc3[nH]2)s1 returned DT40 TDP1 no CPT 0.73µM* and TDP1 cell CPT 1.5µM*.
Screening Cc1cc(C)c2oc(C(=O)N3CCN(Cc4ccccc4)CC3)cc(=O)c2c1 returned DT40 TDP1 no CPT 0%, TDP1 cell CPT -4%, HT1080NT lethal 0%, HT1080 IDH1KD tx 0%, IL1B secr inh 0 and ELG1 repair inh -8%.
For Cc1ccc(NC(=O)CSc2nncs2)cc1Cl the results were DT40 TDP1 no CPT -2%, TDP1 cell CPT -14%, HT1080NT lethal 2%, HT1080 IDH1KD tx 1%, IL1B secr inh -21 and ELG1 repair inh inconclusive.
Cc1c(Cl)cccc1NC(=O)c1ccc2c(c1)CCCN2S(C)(=O)=O was read as DT40 TDP1 no CPT -20% and TDP1 cell CPT -26%.
For CN(C)c1ncnc2ccc(-c3ccc4c(c3)OCO4)cc12 the results were DT40 TDP1 no CPT 23µM* and TDP1 cell CPT inconclusive.
For C(=Nc1cnc2ccccc2c1)c1ccc2ccccc2n1 the results were DT40 TDP1 no CPT -77% and TDP1 cell CPT inconclusive.
`c1coc(-c2nc3nc4ccccc4nc3n2-c2ccc3c(c2)OCCO3)c1` gave DT40 TDP1 no CPT -24%, TDP1 cell CPT -26%, HT1080NT lethal 10%, HT1080 IDH1KD tx -1%, IL1B secr inh -7 and ELG1 repair inh 16µM*.
COC(=O)C[C@@H]1C=C[C@@H](NC(C)=O)[C@@H](CO)O1 was read as DT40 TDP1 no CPT 13%, TDP1 cell CPT -2%, HT1080NT lethal 28%, HT1080 IDH1KD tx 27% and IL1B secr inh 4.
Screening CC(C)[C@H](NC(=O)N1CCn2c1nc1ccccc12)C(=O)NCc1ccc(F)cc1 returned DT40 TDP1 no CPT -19%, TDP1 cell CPT inconclusive, HT1080NT lethal -12%, HT1080 IDH1KD tx -14%, IL1B secr inh -94* and ELG1 repair inh 3%.
`Cn1c(C(=O)NCCN2CCN(Cc3ccccc3)CC2)cc2c(=O)n(C)c3ccccc3c21` gave DT40 TDP1 no CPT 23µM*, TDP1 cell CPT 23µM*, HT1080NT lethal -2%, HT1080 IDH1KD tx -1%, IL1B secr inh 19 and ELG1 repair inh 26%.
`COc1ccc(CCn2c(=O)c3cccnc3n(Cc3ccc([N+](=O)[O-])cc3)c2=O)cc1OC` gave DT40 TDP1 no CPT 16µM*, TDP1 cell CPT inconclusive, HT1080NT lethal 7%, HT1080 IDH1KD tx 17%, IL1B secr inh 8 and ELG1 repair inh 16%.
`COC(=O)c1cc2oc3ccccc3c2n1Cc1cc(C)ccc1C` gave DT40 TDP1 no CPT -3% and TDP1 cell CPT 1%.
CCOc1cc(NS(=O)(=O)c2ccc(NC(C)=O)cc2)c(OCC)cc1NC(=O)c1cccs1 was read as DT40 TDP1 no CPT -9%, TDP1 cell CPT inconclusive, HT1080NT lethal 10%, HT1080 IDH1KD tx 12%, IL1B secr inh 2 and ELG1 repair inh -9%.
CCN(CC)c1ccc2c(Cl)c(Br)c(=O)oc2c1 was read as DT40 TDP1 no CPT 23µM*, TDP1 cell CPT 18µM*, HT1080NT lethal 18µM*, HT1080 IDH1KD tx 21µM*, IL1B secr inh -100* and ELG1 repair inh inconclusive.
Cc1ccc(S(=O)(=O)N(CC(=O)NCCSCc2ccco2)c2cc(C)ccc2C)cc1 was read as DT40 TDP1 no CPT inconclusive, TDP1 cell CPT 16µM*, HT1080NT lethal -20%, HT1080 IDH1KD tx -10% and IL1B secr inh -24.
`O=C1CCC[C@@H]2Cc3nc4ccccc4cc3[C@@H]3CCN1[C@H]23` gave DT40 TDP1 no CPT -2%, TDP1 cell CPT -9%, HT1080NT lethal 8%, HT1080 IDH1KD tx -1% and IL1B secr inh 27.
For CC(C)Cn1c(N)c(C(=O)COC(=O)c2ccccc2Cl)c(=O)n(C)c1=O the results were DT40 TDP1 no CPT inconclusive, TDP1 cell CPT inconclusive, HT1080NT lethal -15%, HT1080 IDH1KD tx 0%, IL1B secr inh 1 and ELG1 repair inh inconclusive.
